In PubChem BioAssay (NCI):
The panel holds about 83,000 compounds, 20% with a hit somewhere; the sample as a whole holds those more often.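 Growth was measured after 48 h exposure to one concentration of compound in 96-well plates. Values under 10 count as active.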 Unmarked numbers belong to inactive results. Calls of active or inactive are those of the source.

System: HCT-15 colon
Assay: NCI-60 one-dose screen, 48 h (100 = growth as untreated, 0 = no growth, -100 = all killed)
Conditions: 10 µM unless noted
Experimental: Growth inhibition of the HCT-15 human tumor cell line is measured as a screen for anti-cancer activity. Cells are grown in 96 well plates and exposed to the test compound for 48 hours. Compounds are tested at a single concentration, which is 10^-5 M for most compounds. The reported endpoint is percent growth (GI% or GIPRCNT), where numbers from 0 - 100% represent growth inhibition, and numbers from -100% - 0 represent cell death. For example, a value of 40 represents 60% growth inhibition. A value of 0 means no net growth occurred over the course of the experiment. A value of -40 indicates 40% of cells at the beginning of the experiment died by the end of the experiment. A value of -100 means all cells are dead at the end of the experiment.
NCI-60 Human Tumor Cell Lines Screen was performed using the standard one-dose NCI protocol, which is described in more detail at https://dtp.cancer.gov/discovery_development/nci-60/default.htm.
Compounds with GIPRCNT values below 10 were considered active. Activity score was based on GIPRCNT using the following formula: […]
Score is 0 for GIPRCNT values of 100 or above, 50 for GIPRCNT values of 0, and 100 for GIPRCNT values of -100.

With `COc1ccc(-c2nc(SCC(=O)Nc3nc(-c4ccccc4)cs3)[nH]c(=O)c2C#N)cc1` as the molecule, how does the growth read?
The growth was 109%.

Which growth does the source give for `CC/C=C\C[C@H](O)C/C=C1/C(=O)C=C[C@@H]1C/C=C\CCCCO` here?
The growth was 2.31% (active).

With `C(=N\Nc1ncc(-c2cc3cc4c(cc3o2)OCO4)s1)/c1ccco1` as the molecule, how does the growth read?
The growth was 18.4%.

How did the growth turn out when `CCn1c(C)nc2cc(C(N)=O)ccc21` was run?
The growth was 92.8%.

`CC(CCc1ccc(Cl)c(Cl)c1)NCc1ccc(C(C)(C)C)cc1` (stereo not given) was tested. Which growth did it give?
Its growth is 77.3%.

`C=CCn1c(C)nc2cc(Nc3nc(N4CCCC4)nc4ccccc34)ccc21` was tested. Which growth did it give?
The growth was 79.4%.

`Cc1cc(O)c(C2=NN(c3ccc(S(N)(=O)=O)cc3)C(c3ccccc3Cl)C2)cc1Cl` (stereo not given) was tested. Which growth did it give?
Its growth is 34.8%.

With `CCN(CC)CCN1CC(O)=C(c2nc(-c3ccc(Cl)cc3)cs2)C1=N` as the molecule, how does the growth read?
The growth was -13.4% (active).

How did the growth turn out when `O=C1N=c2cc3c(cc2=C/C1=C/c1sc(=S)n(CCc2ccc(O)cc2)c1O)OCCO3` was run?
The growth was 9.98% (active).

For `C=C(C)[C@@H]1CC[C@]2(C)[C@H](CC=C3[C@@H]4CC(C)(C)CC[C@]4(C(N)=O)CC[C@]32C)[C@@]1(C)CCC#N`, which growth is on record?
Its growth is 14.8%.

How did the growth turn out when `NC(=S)Nc1cccc(O)c1` was run?
Its growth is 88.3%.

Which growth does the source give for `CNC(=O)c1cc(Oc2ccc3nc(Nc4ccc(Cl)c(C(F)(F)F)c4)ccc3c2)ccn1` here?
Its growth is 41.2%.

`CCOC(=O)c1c2ncccc2n2c(=O)n(-c3ccccc3C)nnc12` was tested. Which growth did it give?
Its growth is 100%.

Which growth does the source give for `Cc1cc(Cl)nc(NCc2cc(Nc3ccnc4cc(Cl)ccc34)ccc2F)n1` here?
Its growth is 11.7%.

`Cc1nn(-c2ccccc2)c2nc3c(c(-c4ccc(Cl)cc4)c12)CNC1(CCSCC1)N3` was tested. Which growth did it give?
Its growth is 101%.

`COc1ccc(C(=O)/C=C/c2c(C(F)(F)F)nc3sccn23)cc1OC` was tested. Which growth did it give?
The growth was 24.6%.

With `O=C(/C=C/c1ccc(Cl)nc1)c1ccc(Cl)cc1Cl` as the molecule, how does the growth read?
Its growth is 69.2%.

Which growth does the source give for `COc1cccc2c1C(=O)c1c(O)c3c(c(O)c1C2=O)CC(O)(/C(C)=N/NC(=O)CCCCC(=O)N/N=C(\C)C1(O)Cc2c(O)c4c(c(O)c2C(OC2CC(N)C(O)C(C)O2)C1)C(=O)c1c(OC)cccc1C4=O)CC3OC1CC(N)C(O)C(C)O1` (stereo not given) here?
The growth was 13.8% [5 µM].

How did the growth turn out when `COc1ccc(S(=O)(=O)NCCNc2nccc(-c3c(-c4cccc(F)c4)nc4sccn34)n2)cc1` was run?
Its growth is 23.4%.

For `O=C1/C(=C/c2ccc(F)cc2)C=C(c2ccccc2)N1CCc1ccccc1`, which growth is on record?
The growth was 77.9%.

How did the growth turn out when `Cc1ccc2nc(C)c(-c3nnc(SCc4ccc(C#N)cc4)o3)n2c1` was run?
The growth was 79.6%.

Which growth does the source give for `CC(C)Sc1nc(NNC(N)=S)c(C#N)c(-c2ccc(F)cc2)n1` here?
Its growth is 95.9%.

For `O=C(Nc1ccccc1Cl)Oc1ccc(-c2ccccc2)cc1`, which growth is on record?
The growth was 104%.

With `COC(=O)CCC1=C(C)C2=NC1=CC1=NC(=CC3=NC(=Cc4[nH]c(/c(=C(/C)O)c4C)=C2)C(C(C)=O)=C3C)C(C)=C1CCC(=O)OC` as the molecule, how does the growth read?
Its growth is 99.8%.

`CCOC(=O)C/C(C)=N\NC(=O)c1ccncc1` was tested. Which growth did it give?
Its growth is 108%.

For `O=C1CCC2=C3C4CCCCC4C(=O)C4CCCC(OC2C1)C34` (stereo not given), which growth is on record?
Its growth is 4.39% (active).

How did the growth turn out when `Cc1c(O)cc(-c2cnc(N/N=C\c3ccc(Cl)cc3)s2)c(O)c1C` was run?
The growth was 85%.

With `COc1ccc(N2CCN(c3nc(-c4cc(OC)c(OC)c(OC)c4)nc4ccccc34)CC2)cc1` as the molecule, how does the growth read?
Its growth is 61.8%.

For `Cc1cc(/C=C\c2ccc3ccccc3[n+]2C)c(O)c2ncccc12`, which growth is on record?
The growth was 27.9%.

How did the growth turn out when `N#Cc1c(-c2ccccn2)[nH]c(=S)[nH]c1=O` was run?
The growth was 96.7%.

With `CCCCOc1nc2ccccc2cc1C1CNC(=O)c2ccccc2N1` (stereo not given) as the molecule, how does the growth read?
Its growth is 15.3%.

With `C[n+]1cc2c3c(ccc2c2ccc4cc5c(cc4c21)OCO5)OCO3` as the molecule, how does the growth read?
Its growth is -81.2% (active).

`Cn1cc2c(c1)-c1nc(Nc3ccccc3)ncc1CC2` was tested. Which growth did it give?
The growth was 45.9%.

`COc1cc(C2CC(=O)Nc3c2c(C)nn3-c2nc3ccccc3[nH]2)cc2c1OCC(=O)N2` (stereo not given) was tested. Which growth did it give?
The growth was 95.3%.

`NC(=O)c1ccc[n+](Cc2ccc(Cl)cc2Cl)c1` was tested. Which growth did it give?
Its growth is 105%.

Which growth does the source give for `O=C(CCCCCCSc1nc(-c2ccccc2)cc(-c2ccc(Cl)cc2)n1)NO` here?
Its growth is 15.6%.

For `Cc1nc2ccccc2n1CC1NC(=O)NC1=O` (stereo not given), which growth is on record?
Its growth is 104%.

Which growth does the source give for `CCCCn1c(=O)c2c(nc3n2CCCN3CCc2ccc(OCC(=O)NCCN(CC)CC)cc2)n(CCCC)c1=O` here?
Its growth is 1.38% (active).

Which growth does the source give for `COc1ccc(-c2nc(SCCC(C)C)nc(N/N=C\c3cccc(Cl)c3)c2C#N)cc1` here?
Its growth is 82.2%.

How did the growth turn out when `CC(C)=C[C@@H]1c2c(c3ccccc3n(C)c2=O)O[C@H]2c3c(c4ccccc4n(C)c3=O)OC(C)(C)[C@@H]12` was run?
The growth was 65.4%.
